# Compounds with a hit are over-represented: about 2.6% of the library has one in this group of screens.
# HIF-2a inh: blocks HIF-2a reporter activity | 786-0 RCC cells HIF-2a reporter, luciferase luminescence, overnight | inhibition, % at 18.8 µM | 360,000 compounds, 0.72% hits;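 active = inhibition of the luminescence signal of 40% or more relative to plate controls, in a single-dose primary screen at 18.75 µM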
# KKLEB cytotox: reduces viability of KKLEB cystic fibrosis airway cells | 360,000 compounds, 0.36% hits | activity change (cytotoxicity), % at 5 µM | KKLEB CF airway cells viability, ATPlite luminescence, overnight; active compounds read low; cells stimulated with P. aeruginosa culture filtrate;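 active = corrected activity change at or below -50% at 5 µM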
# Peg3 prom inh: reduces Peg3 promoter-driven luciferase expression in HeLa; AID 588405; inhibition, % at 20 µM; HeLa PEG-Prom luciferase reporter, luminescence, overnight; 360,000 compounds, 1.7% hits;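 active = inhibition of at least 50% at 20 µM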
# CF NFkB block: cystic fibrosis NF-kB activation inhibition. KKLEB NF-kB-GFP reporter, PAF-induced, GFP fluorescence overnight. inhibition, % at 5 µM. 360,000 compounds, 0.86% hits;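 active = at least 50% inhibition at 5 µM, scaled per plate between neutral and stimulator controls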;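 note: PAF is a Pseudomonas aeruginosa culture filtrate used as stimulus; plate controls were PAF-stimulated DMSO wells for no effect and unstimulated DMSO wells for full effect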
# Shn3 inh set2: reduces Shn3 3'UTR luciferase signal in osteoblasts. Clone20 osteoblast Shn3 3'UTR firefly luciferase, 24 h. inhibition, % at 12.5 µM. 360,000 compounds, 0.52% hits. AID 588674;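 active = mean inhibition of at least 75% with every replicate also reaching 75%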;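 note: 0% = median of neutral control wells and 100% = pilot-screen positive control compound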
# An asterisk follows results filed as active; x = no result shown.
SMILES,HIF-2a inh,KKLEB cytotox,Peg3 prom inh,CF NFkB block,Shn3 inh set2
CSc1ccc(S(=O)(=O)NCCSC(C)(C)C)cc1,0,-1,-8,-3,23
O=C(CN(c1cccc(C(F)(F)F)c1)S(=O)(=O)c1ccc(Cl)c([N+](=O)[O-])c1)NCc1ccccc1,11,-7,12,-23,22
O=C(Nc1ccc(Cl)c(S(=O)(=O)N2CCOCC2)c1)c1ccc(OCC2CCCO2)cc1 (stereo not drawn),-8,1,103*,2,77
CCOCCn1ccc2c(OCC(=O)Nc3ccc(OC)c(OC)c3)cccc2c1=O,8,-10,17,0,74
CCOc1ccc(CCN2C(=S)N([C@@H](CC(C)C)CN3CCC[C@@H]3CN3C(=S)NC[C@@H]3CC(C)C)C[C@@H]2Cc2ccc(O)cc2)cc1,-15,-8,19,36,6
O=c1[nH]c(-c2ccccn2)nc2sc(-c3ccccc3)cc12,-161,8,96*,19,80
CCOc1ccc(NC(=O)COc2ccc(C(=O)NCC3CCCO3)cc2OC)cc1 (stereo not drawn),2,7,13,-11,6
CC(C)(C)c1cc[n+](C2=C([O-])c3ccccc3C(=O)/C2=N\S(=O)(=O)c2cccs2)cc1,26,-28,57*,75*,30
Cc1nn(Cc2nnc(SCC(=O)Nc3ccc(Cl)cc3)n2C)c(C)c1[N+](=O)[O-],15,-25,22,0,13
COc1ccc(C(CCNCc2ccc(OC(C)C)cc2)c2ccccc2OC)cc1 (stereo not drawn),11,-26,102*,7,89*
COc1ccccc1/C=C1/C(=O)N(c2ccccc2)N=C1C,45*,-12,6,4,15
COC(=O)c1ccccc1S(=O)(=O)N1CCC(C(=O)NCCC2=CCCCC2)CC1,-8,6,-6,-8,-13
CC1CCCCC1NS(=O)(=O)c1ccc2c(c1)CCC(=O)N2 (stereo not drawn),3,21,-8,0,2
COc1ccc(C(=O)Nc2ccc(Cl)cc2F)cc1S(=O)(=O)N1CCCC1,-12,13,9,4,-5
CCOC(=O)c1ccccc1NC(=O)COC(=O)CCCOc1ccccc1,4,2,13,-2,6
COc1ccc(C(C(=O)NC2CCCC2)N(Cc2cccnc2)C(=O)c2snc(C(N)=O)c2N)cc1 (stereo not drawn),2,0,11,-14,12
O=C(Nc1ccc(F)c(F)c1)c1ccc(F)c(S(=O)(=O)N2CCC3(CC2)OCCO3)c1,-5,2,-16,10,84*
COC1=CC(=O)c2ccccc2C1=O,29,-29,24,91*,36
O=C(NC(c1ccc(-c2ccccc2)cc1)c1cnccn1)C1CCN(CCOc2ccc(F)cc2)CC1 (stereo not drawn),-12,-31,50*,33,35
C=CC[n+]1c(-c2ccc(OC)c(OC)c2)csc1NNC(=O)Nc1ccccc1,21,-10,36,3,90*
CN1C(=O)C(=O)/C(=C(/O)c2ccccc2)C1c1ccc(Br)cc1 (stereo not drawn),22,2,-2,-1,-6
Cc1ccc(CNc2nc(NCC3CC3)nc3ccsc23)c(C)c1,19,-17,77*,29,83
CCOc1ccc(C(=O)Nc2cccc(-c3nc4cccnc4o3)c2)cc1Cl,-17,9,90*,-8,1
O=[N+]([O-])c1cc(-c2nc(-c3ccncc3)no2)cc([N+](=O)[O-])c1,-114,5,-137,-52,-17
COc1ccc(N(C(=O)Cn2nnc(-c3ccccc3F)n2)C(C(=O)NCC2CCCO2)c2ccc(Cl)cc2)cc1 (stereo not drawn),21,2,58*,-11,-23
SMILES,HIF-2a inh,KKLEB cytotox,Peg3 prom inh,CF NFkB block,Shn3 inh set2
COc1ccc(C(=O)C=Cc2ccc(OCc3ccccc3)c(OC)c2)cc1OC,21,-16,80*,0,0
COCCCNC(=O)CN(CCc1ccccc1)S(=O)(=O)c1ccc(C)cc1,9,10,-2,-11,-6
Cc1ccc(-c2ccc(CN3C(CC(C)C)C(=O)N(Cc4cn(Cc5ccco5)nn4)CCS3(=O)=O)cc2)cc1 (stereo not drawn),16,-5,5,39,8
COc1cc(/C=C(/C#N)C(=O)NCCc2c[nH]c3ccccc23)ccc1OCc1ccccc1F,1,-28,89*,22,25
Nc1ccc(Oc2cccc(Oc3ccc(N)cc3)c2)cc1,90*,9,30,-12,45
CC(Nc1ccccc1CO)C(=O)Nc1cccc(Cl)c1Cl (stereo not drawn),35,-9,52*,20,3
C=CC(=O)Nc1ccc(CN2C(=O)N(c3c(Cl)c(OC)cc(OC)c3Cl)Cc3cnc(NCCCCN(CC)CC)nc32)cc1,32,-35,52*,34,50
O=C(CSC1=NS(=O)(=O)c2ccccc21)Nc1ccccc1,-52,3,71*,12,-23
Cc1cccn2c(=O)c3cc(C(=O)NC(C)c4ccccc4)c(=N)n(CCCn4ccnc4)c3nc12 (stereo not drawn),14,1,12,-16,-9
Cc1cccc(C(=O)N2CCN(CCNC(=O)C(=O)Nc3ccc(F)cc3)CC2)c1,-51,-20,-17,-3,-9
CCN1CCN(CC(=O)c2ccc(OC)cc2)CC1,12,19,2,1,-1
CCCC(=O)OCCNc1cc(SCCC(=O)OC)c2nonc2c1[N+](=O)[O-],23,-2,25,22,8
CC(C)C[C@H](NC(=O)c1[nH]cnc1C(=O)Nc1ccc(CNC(=O)OC(C)(C)C)cc1)C(=O)OCc1ccccc1,6,14,39,-39,-2
Cc1ccccc1C[n+]1cccc2ccccc21,9,-12,4,6,2
COc1cc(CNC(C)(C)CO)cc(Br)c1OCc1ccc(Cl)cc1Cl,1,-42,90*,39,-5
COc1ccc(OC)c(S(=O)(=O)NC2CCCCNC2=O)c1 (stereo not drawn),18,-2,5,3,9
CCOc1ccc(OCCC(=O)OCC(=O)N2CCN(S(=O)(=O)c3ccc(C)cc3C)CC2)cc1,-5,3,1,3,1
C[C@@H]1C[C@H]2[C@@H]3C[C@H](F)C4=CC(=O)C=C[C@]4(C)[C@@]3(F)[C@@H](O)C[C@]2(C)[C@@]1(O)C(=O)COC(=O)C(C)(C)C,24,40,-2,76*,-6
Oc1ccccc1N1CCN(c2ncnc3scc(-c4ccc(F)cc4)c23)CC1,23,9,49,34,18
CCSc1nsc(NC(=O)Nc2ccccc2F)n1,-343,-20,-217,-8,10
Cc1oc2c(c1C(=O)O)C(=O)c1ccccc1C2=O,-98,11,-123,39,-21
O=C1c2cccc(OCC(=O)N3CCCc4ccccc43)c2CCN1Cc1ccc(Br)cc1,-15,-14,58*,5,51
Cc1cc2nc(NCCCO)n(CC(=O)c3cc(C(C)(C)C)c(O)c(C(C)(C)C)c3)c2cc1C,-8,-44,94*,41,25
OC(CN1CCN(c2ccccn2)CC1)Cn1c2ccc(Cl)cc2c2cc(Cl)ccc21 (stereo not drawn),10,-7,36,2,6
